Bioassay records: PubChem BioAssay, Fisher Drug Discovery Resource Center
NPYLR7 agonist: mosquito NPYLR7 agonism; activation, % at 10 µM; 270,000 compounds, 0.15% hits; HEK293T NPYLR7/Galpha15, GCaMP6s calcium fluorescence; AID 1259423; in the data active means activation above about 40%;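 further: 0% = vehicle and 100% = reference agonist at the receptor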
mcGAS lum: blocks mouse cGAS activity; Q8C6L5; recombinant cGAS, Kinase-Glo ATP depletion luminescence; inhibition, % at 12.5 µM; 160,000 compounds, 0.15% hits; AID 1259399;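 further: 0% = negative control wells and 100% = reference inhibitor with no enzyme activity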
Target sequence (Q8C6L5 whole entry, looked up): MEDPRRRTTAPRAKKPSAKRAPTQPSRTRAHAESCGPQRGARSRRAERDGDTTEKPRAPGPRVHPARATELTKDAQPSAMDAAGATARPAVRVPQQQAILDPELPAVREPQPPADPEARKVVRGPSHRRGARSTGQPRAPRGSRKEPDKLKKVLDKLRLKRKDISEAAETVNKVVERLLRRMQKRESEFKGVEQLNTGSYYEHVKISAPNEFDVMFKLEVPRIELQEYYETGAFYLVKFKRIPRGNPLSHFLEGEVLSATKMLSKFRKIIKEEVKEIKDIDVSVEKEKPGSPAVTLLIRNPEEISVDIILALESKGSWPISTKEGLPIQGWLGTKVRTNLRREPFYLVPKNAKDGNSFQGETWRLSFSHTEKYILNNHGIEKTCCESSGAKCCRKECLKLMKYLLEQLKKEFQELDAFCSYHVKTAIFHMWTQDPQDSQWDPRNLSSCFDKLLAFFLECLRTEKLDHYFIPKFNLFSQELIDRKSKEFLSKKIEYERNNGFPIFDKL
hcGAS inh: human cGAS inhibition | Q8N884 | recombinant h-cGAS, ATP depletion, Kinase-Glo luminescence | inhibition, % at 12.5 µM | 290,000 compounds, 0.081% hits;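 further: 0% = vehicle reaction and 100% = reaction without DNA for no activity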
The depositor's hits bear a star; . = no result shown; ! = a repeat was not active. Most compounds without a hit are left out; they make up all but 0.24% or so of the library. Unless noted, no stated cut-off is given here; in the data, active means inhibition above about 40%; inactive means the rest.

SMILES | NPYLR7 agonist | mcGAS lum | hcGAS inh
COc1cc(NC(=O)C(C2CCCC2)N2CCN(C(=O)C3CC3)CC2)cc(OC)c1 (configuration not stated) | -1.7 | -3.9 | -2.5
Cc1ccccc1Cn1c(CCNC(=O)c2ccco2)nc2ccccc21 | -3.0 | -7.8 | -5.5
COC(=O)C1CCN(S(=O)(=O)c2cc(Br)ccc2Br)CC1 | 5.4 | . | 3.5
COc1ccc(CCN(C)Cc2nc(-c3cccc(Cl)c3)no2)cc1OC | 8.6 | -15.7 | -4.7
CCCN(C)c1nccn2c(=O)n(CC(=O)Nc3ccc(F)cc3)nc12 | -7.5 | -3.8 | -4.4
Cn1cc(S(=O)(=O)Nc2ccc(F)cn2)nc1Cl | -5.3 | . | -4.1
Cc1ccc(C(NC(=O)C2CCN(Cc3ccccc3F)CC2)c2ccccn2)cc1 (configuration not stated) | 6.5 | -3.3 | -5.6
OC1c2ccccc2-c2c3c(cc4c2C1NCC4)OCO3 (configuration not stated) | 12.4 | 43.8* | 42.5*
Cc1cccn2c(CNCC(C)(C)N3CCOCC3)c(C(=O)N3CCCCC3)nc12 | 3.4 | -3.3 | -3.1
Cc1cc(NC(=O)CSc2nnc(C(C)N(C)C)n2-c2ccc(F)cc2)ccc1Br (configuration not stated) | -0.8 | . | -4.9
O=C(O)CN1C(=O)/C(=C/c2cc(Br)c(O)c(Br)c2)SC1=S | 250.8* | 6.5 | 2.6
COc1cc(C(=O)C=Cc2ccc(OC(F)F)cc2)ccc1O | -5.6 | 34.7 | -0.5
COCc1cc(C)nc(N/N=C\c2cc(I)c(OC)c(OC)c2)c1C#N | -1.9 | -4.6 | -2.9
CC(NC(=O)C1CC1C)c1ccc(N2CCOCC2)cc1 (configuration not stated) | 0.8 | . | -18.0
COc1ccccc1CN(CCc1c[nH]c2ccccc12)C(=O)CN(C(=O)CC(C)CC(C)(C)C)C(C)C (configuration not stated) | 3.1 | -0.9 | 2.5
O=C1/C(=C/c2cccc(Br)c2)Oc2c1ccc(O)c2CN1CCN(CCO)CC1 | 52.1* | 10.3 | 6.1
O=[N+]([O-])c1cccc(C=Nn2cnc3ccccc32)c1 | -3.9 | -1.8 | 1.0
CC[n+]1c(-c2ccccc2)c2cc(N)ccc2c2ccc(N)cc21 | -4.6 | . | 55.8*!
Cc1cc2c(c(-c3cccs3)c1)OC(CN)C2 (configuration not stated) | 0.5 | . | -9.4
Cc1nc2ccc(C(=O)NC3CCN(CC#N)CC3)cc2nc1C | -5.0 | -16.2 | -10.9
N#Cc1cc(C(=O)c2cc(Cl)cc(Cl)c2O)cn(-c2nccs2)c1=O | 135.3* | . | -0.5
CC(=O)c1c(C)[nH]c(C(=O)Nc2nc(C)cs2)c1C | 6.4 | . | -4.9
O=C(COC(=O)C=Cc1ccco1)COC(=O)C=Cc1ccco1 | -15.0 | . | 16.3
Cc1cccc(-c2ncc(CN[C@@H](CO)Cc3ccccc3)cn2)c1 | -1.0 | 1.0 | 1.7
COC(=O)c1cc(-c2ccccc2)sc1NC(=O)CCCl | -4.2 | -3.8 | -4.5
SMILES | NPYLR7 agonist | mcGAS lum | hcGAS inh
CO[C@@]1(NC(=O)C2SC(=C(C(N)=O)C(=O)O)S2)C(=O)N2C(C(=O)O)=C(CSc3nnnn3C)CS[C@@H]21 (some centres not stated) | -3.6 | . | -1.2
Cc1cc(CO)c(OCCOCCOc2c(CO)cc(C)cc2CO)c(CO)c1 | -9.3 | . | 61.6*
CCc1cn[nH]c1C1CCCN(C(=O)c2csc(Cc3ccccc3)n2)C1 (configuration not stated) | 8.8 | -13.4 | 54.8*
COc1ccc2nc(-c3ccc(NC(=O)c4ccccc4C)cc3)cn2n1 | -9.3 | -9.5 | -9.4
Cc1cc2c(c(-c3ccc4c(cnn4C)c3)c1)OC(CN)C2 (configuration not stated) | 76.1* | . | -3.9
CN(Cc1ccc(Br)cc1)C(=O)CCl | 0.5 | 41.7* | -4.3
Cc1cccc(NC(=O)c2n[nH]c([N+](=O)[O-])c2Br)c1C | -1.5 | -2.6 | -0.5
Cc1oc(-c2cccs2)nc1-c1nccn1Cc1noc(C(C)C)n1 | . | -9.2 | -5.7
CN(Cc1ccc(-c2ccc(Cl)cc2)o1)C(=O)CCl | 6.1 | 49.8* | -4.7
Cc1cc(C)c(S(=O)(=O)N2CCCC(C(=O)NC3CCCC[C@H]3NC(=O)c3ccccc3C)C2)c(C)c1 (some centres not stated) | 0.0 | 0.1 | 2.9
O=C(O)c1ccc([C@@H]2Nc3ccc(I)cc3[C@@H]3C=CC[C@@H]32)cc1 | 10.3 | 70.9* | 28.4
COCCOc1ccc(NS(=O)(=O)c2cn(C)c(Cl)n2)cn1 | 99.0* | . | -9.2
O=C(COc1ccc2c3c(c(=O)oc2c1)CCC3)N1CCCC(C(F)(F)F)C1 (configuration not stated) | 4.2 | . | -2.3
CCC(=O)Nc1ccc(OCC(=O)N2C[C@]3(C)C[C@H]2CC(C)(C)C3)cc1 | -2.0 | -15.1 | -1.3
O=[N+]([O-])c1c[n+]([O-])n(-c2cccc(Cl)c2)n1 | 74.3* | -1.5 | 2.7
CN1C(=S)N(c2ccc3c(c2)CCC3)C(=O)/C1=C/c1ccc(N(C)C)cc1 | 4.1 | -10.3 | -13.1
O=C1NC(=S)SC1=Cc1cccc(C(F)(F)F)c1 | 0.7 | 82.1* | 30.8
